Most compounds without a hit are left out; they make up all but 10% or so of the library.
Luciferase inh – Firefly luciferase inhibition profiling of diverse chemical library using quantitative high-throughput screening; 2.5% of 76,000 active; Luciferin 4-monooxygenase (Photinus pyralis), P08659; Potency, µM (highest dose often 115 µM), actives largely listed as inhibitors; purified P. pyralis luciferase, luminescence, biochemical; note: nearly all actives have a fitted effect of over 65% in size
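Purified 10nM P. pyralis luciferase with 10uM D-luciferin and 10uM ATP in 50mM Tris acetate pH 7.5, 10mM Mg acetate, 0.01% Tween-20, 0.05% BSA. qHTS titration; luminescence read by CCD imager.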
3T3 cytotox – Cytotoxic Profiling in NIH 3T3 Cell Line of Diverse Libraries Using Quantitative High-Throughput Screening | 4.3% of 94,000 active | NIH 3T3 viability, CellTiter-Glo ATP luminescence, 48-72 h | AID 1345082, 2018 | Potency, µM (doses to about 96.7 µM), for the others: at the top dose activity change, negative = cytotoxicity, most hits filed as inhibitors; note: nearly all actives have a fitted effect of over 55% in size
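Cytotoxicity was measured by CellTiter-Glo ATP luminescence after 48 or 72 h compound exposure at 37 °C. Mouse NIH 3T3 fibroblasts were seeded at 400 cells/well and dosed by 23 nL pin transfer.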
hNpr1 antagonist – Natriuretic polypeptide receptor (hNpr1) antagonism - Primary qHTS; HEK293 hNpr1 GloSensor cGMP, ANP-stimulated luminescence; Potency, µM (titrated, usually from 46.3 µM), without a hit: top-dose activity change, negative = inhibition, hits mostly inhibitors; 1.6% of 76,000 active; Atrial natriuretic peptide receptor 1 (Homo sapiens), P16066; AID 1347048, 2019; calls by dose curve; note: nearly all actives have a fitted effect of over 60% in size
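Compound pre-incubated 30 min at room temperature on GloSensor-loaded HEK293 cells stably carrying hNpr1 and the pGS-40F cGMP biosensor. Stimulation uses hNppA at 0.1 nM final; luminescence is taken at baseline and 20 min post-agonist.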
GPT2 inh – Primary qHTS assay for inhibitors of Glutamate pyruvate transaminase 2 (GPT2); Alanine aminotransferase 2 (Homo sapiens), Q8TD30; Recombinant GPT2, coupled pyruvate oxidase/HRP Amplex Red fluorescence; Potency, µM (titrated, usually from 57.7 µM), for inactives: at the highest dose activity change, negative = inhibition, hits mostly inhibitors; 0.25% of 100,000 active; AID 1671188, 2021; note: nearly all actives have a fitted effect of over 60% in size
Target sequence (Q8TD30 whole entry, looked up): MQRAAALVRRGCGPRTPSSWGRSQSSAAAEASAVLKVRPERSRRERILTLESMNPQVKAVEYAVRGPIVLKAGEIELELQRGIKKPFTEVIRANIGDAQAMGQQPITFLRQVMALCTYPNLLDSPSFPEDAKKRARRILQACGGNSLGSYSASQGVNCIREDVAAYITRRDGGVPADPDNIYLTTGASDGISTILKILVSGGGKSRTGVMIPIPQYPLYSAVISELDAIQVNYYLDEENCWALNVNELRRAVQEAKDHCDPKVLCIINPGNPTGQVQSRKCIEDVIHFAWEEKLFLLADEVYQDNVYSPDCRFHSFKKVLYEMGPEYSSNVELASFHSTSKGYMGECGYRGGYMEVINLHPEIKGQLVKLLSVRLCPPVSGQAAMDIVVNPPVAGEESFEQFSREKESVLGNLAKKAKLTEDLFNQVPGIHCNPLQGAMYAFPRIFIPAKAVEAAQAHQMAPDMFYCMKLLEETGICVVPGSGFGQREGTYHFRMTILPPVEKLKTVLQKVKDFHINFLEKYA
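Fluorescence read-out: pyruvate from GPT2 turnover coupled to pyruvate oxidase, HRP and Amplex Red (0.2mM ThPP, 0.2U/mL PO and HRP, 50uM Amplex final). Substrates 250uM a-KG, 2mM L-alanine; enzyme 10ng/uL; 30 min RT.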
HEK cytotox – Cytotoxic Profiling in HEK 293 Cell Line of Diverse Libraries Using Quantitative High-Throughput Screening | HEK 293 viability, ATP luminescence (CellTiter-Glo), 48-72 h | Potency, µM (top dose mostly 115 µM), for the others: at the highest dose activity change, negative = cytotoxicity, actives largely listed as inhibitors | 6.6% of 94,000 active; note: nearly all actives have a fitted effect of over 60% in size
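Viability of HEK 293 cells, plated at 250 cells/well, was judged by cellular ATP after compound treatment for 48 or 72 hr. Luminescence was imaged 10 min after CellTiter-Glo addition at room temperature.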
An asterisk follows results filed as active; i = inactive; u = inconclusive; x = not tested or not shown; [ ] = another dose, or the depositor's remark. Unless noted, calls come from the whole dose curve; as a rule, active = well fitted curve in the direction sought with a large enough effect; inconclusive = small, poorly fitted or top-dose-only effect, or another doubt; inactive = no such curve, though single readings can be large; an effect the other way counts as inactive or inconclusive. % is set by controls: 0 for no effect and ±100 for the full control effect; potency is the fitted concentration of half-maximal effect.

SMILES | Luciferase inh | 3T3 cytotox | hNpr1 antagonist | GPT2 inh | HEK cytotox
Cc1nnc(-c2cc(C(=O)NC3CCOCC3)ccn2)n1CCc1ccccc1 | i | 89.1µM* | 3.6%[70.6 µM] | i | i
COc1ccccc1Nc1cnc2ccc(-c3cccc(CO)c3)nn12 | i | u | u | i | u
OC[C@@H]1CN(c2ccc(-c3nc(-c4cccc(C(F)(F)F)c4)no3)cn2)C[C@H]1CO | i | -29.8% | -23.4% | i | u
COCCN1Cc2ccccc2N(CC(O)COc2ccccc2)CCC1=O (stereo not given) | x | -25.0% | x | x | u
COc1ccc(-c2cccc(C(=O)NCc3ccc(F)cc3)c2)nn1 | x | u | x | x | 89.1µM*
Cc1cc(C)n(CCC(=O)N2CCC(CCOc3ccc(F)cc3)C2)n1 (stereo not given) | i | -21.9% | u | 0.6% | 79.4µM*
CSc1ccc(-c2cccc(C(=O)NCC(=O)NCCc3ccccc3)c2)cc1 | x | u | x | i | u
Cc1cc(F)ccc1OCC(=O)c1ccc2c(c1)N(C(C)C(=O)N1CCCCC1)C(=O)CO2 (stereo not given) | u | u | -4.0% | i | 50.1µM*
COc1ccccc1-c1ccc(CN2CCC(N[S+](=O)([O-])c3cccc(C(F)(F)F)c3)C2)cc1 (stereo not given) | x | 12.6µM* | x | x | 20µM*
O=C(Nc1ccc(Cl)cc1)N1CCN(c2ccc3nnc(C4CC4)n3n2)CC1 | x | 22.4µM* | x | x | 35.5µM*
C#CCNC(=O)C1CCCN1c1nc2ncccc2o1 (stereo not given) | i | -16.2%[138 µM] | 7.2%[70.6 µM] | i | -2.4%[172 µM]
C[C@]1(CO)C2CC[C@@H](O)[C@@H](CC(=O)N3CC[C@@H](O)C3)[C@]2(C)CC[C@H]1OC(=O)Nc1ccc(Cl)c(Cl)c1 (stereo not given in full) | i | u | -0.1% | 0.0% | u
Cn1ncc2c(C(=O)N3CCCC3)cc(-c3ccccc3C(F)(F)F)nc21 | x | -26.5% | x | x | -28.0%
COC(=O)[C@H](Cc1ccc(OC)cc1)NC(=O)[C@@H]1CN(C(=O)NC(C)C)CCN1S(C)(=O)=O | i | -6.7% | -1.6% | -12.9% | 3.1%
COCCNc1ncc(-c2cccc(O)c2)c2c1OCC2 | 28.2µM* | -54.1%[174 µM] | -0.4%[70.6 µM] | i | -60.2%[230 µM]
O=C(c1ccncc1)N1CCCN(c2ccnc3ccnn23)CC1 | x | -30.4%[138 µM] | x | 0.7%[88.5 µM] | -19.7%[172 µM]
COc1ccc(-c2ccc3ncc(Nc4cccc(F)c4)n3n2)cn1 | u | u | -16.5%[70.6 µM] | u | 63.1µM*
O=C(Nc1ccccc1)Nc1ccc([C@H]2OCC(=O)N(Cc3ccccc3)[C@@H]2CO)cc1 | u | 89.1µM* | -17.2%[70.6 µM] | i | 70.8µM*
COc1ccc(NC(=O)N2CCC(Oc3ccc(-c4noc(C5CC5)n4)cc3)C2)cc1 (stereo not given) | u | -20.8% | u | -6.3% | u
COc1ccc(-c2cc(C[C@@H]3CC[C@H](O)[C@@H](CN(Cc4cccc(OC)c4)Cc4cccc(OC)c4)O3)no2)cc1 | u | u | 11.2µM* | u | u
O=C(Nc1ccc(Br)c(F)c1)c1cnc(-c2ccccc2)nc1-c1ccncc1 | i | 25.1µM* | u | -16.4% | 31.6µM*
Cc1noc2c(Nc3ccc(N4CCOCC4)cc3)cc(-c3cccs3)nc12 | i | u | -17.7%[70.6 µM] | u | u
Cc1ccc2c(C)c(C(=O)N3CC[C@H](O)[C@@H](O)C3)oc2c1 | i | -12.1% | 2.6% | i | -18.9%
Cc1ccc2nc([C@H]3CCN(C(=O)c4ccccc4)C3)[nH]c2c1 | i | -2.0%[174 µM] | -1.0%[70.6 µM] | u | u
O=C(NCCc1cccc(F)c1)C1CN(C2CCCCC2)C(=O)N1 (stereo not given) | x | -11.8%[138 µM] | x | i | -11.1%[172 µM]
SMILES | Luciferase inh | 3T3 cytotox | hNpr1 antagonist | GPT2 inh | HEK cytotox
CCN1c2cc(C(=O)NC3CCCCCC3)ccc2C(=O)N2CCCCC21 (stereo not given) | i | -21.1% | 5.2% | -1.0% | u
COc1ccc(S(=O)(=O)N2CCc3nnc(C4CC4)n3CC2)cc1 | x | -21.1% | x | 0.6% | -20.1%
O=C1COc2ccc(NCc3cccs3)nc2CN1Cc1ccc(C(F)(F)F)cc1 | i | 79.4µM* | u | -7.8%[88.5 µM] | 79.4µM*
Cn1cccc1CN1CCC2(C1)C(=NC1CCCC1)NC(=O)N2c1cc(F)cc(F)c1 (stereo not given) | x | u | x | 3.7% | -12.2%
O=C(c1ccc(C(F)(F)F)cc1)N1CCc2nc(C3CC3)nc(-c3ccc(O)cc3)c2C1 | x | u | x | i | u
Cc1ccc(-c2noc([C@@H]3C[C@H](NS(=O)(=O)c4ccc(F)cc4)CN3C)n2)cc1 | 44.7µM* | u | -22.2%[70.6 µM] | u | u
FC(F)(F)c1ccccc1-c1cc(-c2cccnc2)c2cncn2c1 | i | 44.7µM* | -4.0%[70.6 µM] | 1.9%[88.5 µM] | 63.1µM*
OCC1CCN(Cc2cc3cc4c(cc3nc2-c2ccc(Cl)cc2)OCO4)CC1 | 31.6µM* | u | -2.9% | i | u
CC(=O)Nc1ccc(C2(C(=O)NCc3ccc(N(C)C)cc3)CCCCC2)cc1 | i | -9.5% | 7.2% | i | -10.6%
O=C1NC(=NC2CCCCC2)C2(CCN(CC3CC3)CC2)N1c1cc(F)cc(F)c1 | x | u | x | -11.1% | -11.3%
COc1ccccc1CN1Cc2[nH]cnc2C[C@H]1c1nc(-c2cccc(C)c2)no1 | i | 70.8µM* | -26.2%[70.6 µM] | -1.5%[88.5 µM] | 63.1µM*
Cc1cccc(CN2CCc3c(n(Cc4cccnc4)n(-c4ccccc4)c3=O)C2)n1 | i | 100µM* | -5.4%[70.6 µM] | -0.9%[88.5 µM] | -2.4%[172 µM]
O=C(O)Cn1ccc2cc(OCc3cccc(-c4ccc(F)c(Cl)c4)c3)cnc21 | i | -14.9%[138 µM] | 0.8%[70.6 µM] | i | u
O=C(NC1CCN(c2nccc(Nc3ccccc3Cl)n2)CC1)C1CC1 | x | 28.2µM* | x | -10.1% | u
Cn1ncc2c(C(=O)NCc3ccc(C(F)(F)F)cc3)cc(-c3ccc(F)cc3)nc21 | x | 22.4µM* | x | x | u
N#Cc1ccc(C(=O)N2CCO[C@@H](COc3ccccn3)[C@@H]2c2ccccc2)cc1 | x | -28.0% | x | i | u
O=C(NC1CCN(c2nccc(Nc3ccccc3Cl)n2)CC1)c1ccccc1Cl | x | u | x | -6.9% | 39.8µM*

Compound activity from PubChem BioAssay.
